target: PEG-3 (UniProt Q6IN02); experiment: inhibition of PEG-3 promoter-driven reporter – cell-based, HeLa, luciferase, CREF/GAPDH counter-screen panel, dose response (AID 624167); conditions: CREF/GAPDH counter-screens; HeLa PEG-Prom luciferase reporter, overnight, run 1, dose range 1, at 100 µM (top of the series) unless noted
Sequence (Q6IN02 whole entry, looked up): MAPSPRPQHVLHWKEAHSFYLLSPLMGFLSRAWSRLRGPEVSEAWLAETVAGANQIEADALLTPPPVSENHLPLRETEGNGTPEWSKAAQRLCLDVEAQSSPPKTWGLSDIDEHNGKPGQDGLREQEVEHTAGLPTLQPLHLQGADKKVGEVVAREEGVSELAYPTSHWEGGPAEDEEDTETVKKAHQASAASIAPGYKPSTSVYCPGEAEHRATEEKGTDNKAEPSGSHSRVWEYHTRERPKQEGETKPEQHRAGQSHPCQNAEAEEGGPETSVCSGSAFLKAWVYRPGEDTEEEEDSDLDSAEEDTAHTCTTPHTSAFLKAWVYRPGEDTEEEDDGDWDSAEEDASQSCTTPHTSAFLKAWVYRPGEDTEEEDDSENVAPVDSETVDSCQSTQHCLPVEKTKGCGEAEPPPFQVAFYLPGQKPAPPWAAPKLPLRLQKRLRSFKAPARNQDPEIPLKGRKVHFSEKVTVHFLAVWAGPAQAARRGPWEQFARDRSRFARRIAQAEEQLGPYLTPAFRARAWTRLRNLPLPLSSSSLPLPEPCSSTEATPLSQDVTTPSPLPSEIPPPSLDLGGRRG

SMILES	inhibition
c1ccc(C(=NNc2nc3ccccc3s2)c2ccccn2)cc1	101%
CCN1CCN(c2nc(Nc3cc(OC)ccc3OC)nc(Nc3cc(OC)ccc3OC)n2)CC1	47.9%
COc1ccc2c(c1)c(=Cc1ccc(N(C)C)cc1)c1cc(-c3ccccc3)[n+](C)n12	102%
Cc1ccc(C)c(S(=O)(=O)N2CCN(c3ncnc4sccc34)CC2)c1	90.1%
CNC(=O)c1ccsc1NC(=O)c1ccc(S(=O)(=O)N2CCc3ccccc32)cc1	65%
COc1cccc2c1C(=O)c1c(O)c3c(c(O)c1C2=O)CC(O)(C(C)=NNC(=O)c1ccc(Cl)c(Cl)c1)CC3OC1CC(N)C(O)C(C)O1 (stereo not given)	102%
COc1ccc2sc(-c3ccc(S(C)(=O)=O)cc3)c(C#Cc3cncn3C)c2c1	-25.4%
CN1OC[C@@H]2CN(S(=O)(=O)c3cccc(C(F)(F)F)c3)[C@H](c3ccc(-c4cc5ccccc5o4)cc3)C[C@@H]21	60%
CCCc1cc(=O)n2[nH]c(C)c(-c3ccc(Cl)cc3)c2n1	94%
O=C(Nc1cccc(-c2cccc(Cl)c2)c1)C1CCN(C2CCC2)CC1	98%
O=C(CSc1nc(Nc2ccccc2)nc(N2CCOCC2)n1)Nc1cc(Cl)ccc1O	98.4%
O=c1[nH]c(=S)[nH]c(O)c1/C=C1\C=Nc2ccccc21	73%
COc1ccc(OC)c(Cc2cnc3nc(N)nc(N)c3c2C)c1	88.7%
COc1ccc(-c2cc(C(=O)N(C)Cc3ccc(OC)c(OC)c3OC)c3ccccc3n2)cc1OC	68.7%
Cc1ccc(OCC(=O)c2cc(C)n(Cc3ccco3)c2C)c([N+](=O)[O-])n1	58%

— PubChem BioAssay
